The entries come from a sample that favours hits as a whole.
14-3-3g Raf – modulators of 14-3-3 gamma protein binding, primary screen, biochemical, fluorescence polarization | actives 0.19% (n = 160,000) | 14-3-3 protein gamma (Homo sapiens), P61981 | inhibition, % at 40 µM | FP, 14-3-3gamma / TMR-pS259-Raf peptide binding; in the data active means inhibition above about 30%;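 further: 0% = protein plus tracer without compound and 100% = blank with tracer alone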
Target sequence (P61981 whole entry, looked up): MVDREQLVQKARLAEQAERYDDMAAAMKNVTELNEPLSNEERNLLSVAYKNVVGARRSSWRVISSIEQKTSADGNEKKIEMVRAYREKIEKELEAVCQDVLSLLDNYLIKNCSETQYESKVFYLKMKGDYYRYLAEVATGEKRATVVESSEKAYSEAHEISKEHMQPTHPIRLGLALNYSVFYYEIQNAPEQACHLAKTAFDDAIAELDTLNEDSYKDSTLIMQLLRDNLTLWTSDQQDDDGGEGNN
Numbers without * were called inactive; + = active, no number.

SMILES | 14-3-3g Raf
O=[N+]([O-])c1cccc(NCc2cccs2)c1 | 0.4
O=C(NC1CCCCCCC1)c1ccc(CS(=O)(=O)Cc2ccccc2F)o1 | -37.7
CC(C)(C)n1cnc2cc(NCc3ccncc3)ccc21 | 6.2
Cc1ccc2cc3cc(C(=O)NC4CCN(Cc5ccccc5)CC4)oc3nc2c1 | -13.2
COc1ccc2oc(=O)c(C(=O)NCc3ccccc3)cc2c1 | -4.5
Cc1c(C(=O)NCc2ccccn2)oc2ccc(S(=O)(=O)N3CCOCC3)cc12 | 128.7*
NS(=O)(=O)c1ccc(NC(=O)Nc2cccc(Cl)c2)cc1 | -1.3
CNc1ccc(OC)c2c1C(=O)c1ccccc1C2=O | -171.1
O=c1c2sccc2nc(SCc2cc(=O)n3ccccc3n2)n1Cc1ccccc1Cl | -2.1
Cc1ccc(C=Nc2sc3c(c2C#N)CCC3)cc1 | -30.8
CCOC(=O)c1ccc(NC(=O)Cn2cccc2)cc1 | -4.3
O=C1c2cccc3c(NCCCO)ccc(c23)C(=O)N1CCCO | +
CCCc1c(C)nc2c(C(=O)N3CCN(c4cc(C)ccc4C)CC3)c[nH]n2c1=O | -9.9
CCOC(=O)Cc1nnc(NC(=O)c2ccccc2C)s1 | -0.4
CCCCSc1nnc2c(n1)OC(c1ccccc1)Nc1ccccc1-2 (stereo not drawn) | -2.7
Cc1c(C(=O)NCc2ccccc2)oc2ccc(S(=O)(=O)N3CCC(C)CC3)cc12 | -6.6
CC1=C(C(=O)OC2CCCCC2)C(c2ccccc2F)n2c(nc3ccccc32)N1 (stereo not drawn) | -3.3
Cc1ccc2cc3cc(C(=O)N4CCN(c5ccc([N+](=O)[O-])cc5)CC4)oc3nc2c1 | -13.2
CCOC(=O)CCCSc1nc2sc(C)c(C)c2c(=O)n1-c1ccccc1 | 43.8*
COc1ccc(-n2ncc3c(N4CC(C)CC(C)C4)ncnc32)cc1 (stereo not drawn) | -7.1
Cc1ccc2cc3cc(C(=O)NC4CC4)oc3nc2c1 | 36.2*
O=C(NCc1ccccn1)c1cc(S(=O)(=O)N2CCOCC2)ccc1F | 113.6*
COc1ccc(-n2c(=O)[nH]cc(C(=O)Nc3ccc4c(c3)OCCO4)c2=O)cc1 | -10.5
CCOC(=O)Cc1ccc(NCc2cccs2)cc1 | -3.0
Cc1cccc(N(CC(=O)Nc2ccccc2F)S(C)(=O)=O)c1C | -4.8
SMILES | 14-3-3g Raf
Nc1ccc2c3c(cccc13)C(=O)N(c1ccccc1)C2=O | 86.8*
O=C(C1CCN(S(=O)(=O)N2CCOCC2)CC1)N1CCCCCC1 | 0.0
CC(=O)N1CCc2cc(Br)cc(S(=O)(=O)N3CCN(C4CCCC4)CC3)c21 | 3.8
O=C1C2C3C=CC(C2C(=O)N1c1ccccc1)C1C2C(=O)N(c4ccccc4)C(=O)C2C31 (stereo not drawn) | -3.2
N#Cc1c(N=Cc2ccc(Cl)c([N+](=O)[O-])c2)sc2c1CCCC2 | -7.7
CCOc1cc(C2Nc3ccccc3-c3nnc(SC)nc3O2)cc(Br)c1OCC (stereo not drawn) | -106.2
O=C(O)c1ccccc1C1=Nc2ccc(O)cc2Oc2cc(O)ccc21 | 122.7*
CC1=C(C(=O)Nc2cc(Cl)ccc2C)C(c2ccc(N(C)C)cc2)NC(=S)N1 (stereo not drawn) | -1.1
N#Cc1ccc(-c2ccncc2)nc1SCC(=O)Nc1nc2ccccc2s1 | -97.4
O=C(CCN1C(=O)c2cccnc2C1=O)Nc1ncc(Br)s1 | -41.1
O=C1c2sc3nc4n(c(=O)c3c2CCC1Sc1ccccc1)CCCCC4 (stereo not drawn) | 4.1
Cc1ccc2cc3cc(C(=O)N4CCC(C)CC4)oc3nc2c1 | -5.8
Cc1ccc2cc3cc(C(=O)N4CCC(N5CCCCC5)CC4)oc3nc2c1 | -5.8
O=C(O)c1ccc(NC(=O)C2CC(=O)N(Cc3ccccc3)C(=Nc3ccc(F)cc3)S2)cc1 (stereo not drawn) | -5.6
CC(C)CC(=O)N1CCN(S(=O)(=O)c2ccc(C(C)C)cc2)CC1 | -5.7
CC1(C)C(N(O)C(=O)Nc2ccccc2)N(c2cccc(Cl)c2)C(=O)N1O (stereo not drawn) | -5.9
COc1ccc2cc3cc(C(=O)N4CCC(N5CCCCC5)CC4)oc3nc2c1 | 46.0*
O=C(CN1C(=O)c2ccc([N+](=O)[O-])cc2C1=O)Nc1ccc(O)cc1C(=O)O | 37.2*
Cc1c(C(=O)NCc2ccccn2)oc2ccc(S(=O)(=O)N3CC(C)CC(C)C3)cc12 (stereo not drawn) | -0.7
CC(=O)Oc1ccc2oc(=O)c3c(c2c1)CCCN3C(=O)CN1CCCCC1 | 3.9
Cn1c(=O)c2c(nc(SCCC(=O)O)n2Cc2ccc(Cl)cc2)n(C)c1=O | -1.8
CCN(C(=O)c1cc2c(=O)n3ccccc3nc2s1)c1ccc(C)c(C)c1 | 0.0
COC(=O)CCCCCNc1ccc(C(=O)OC)cc1N | -11.6
CCOc1ccc2[nH]c(=O)c(CN(Cc3ccccc3)C(=O)N3CCCC3)cc2c1 | -8.4
O=C(O)c1cccnc1SC1CC(=O)N(c2ccc(N3CCOCC3)cc2)C1=O (stereo not drawn) | 30.3*
SMILES | 14-3-3g Raf
CC(=O)Oc1ccc(OC(C)=O)c2c1C(=O)c1ccccc1C2=O | 69.1*
CCOC(=O)c1cnc2cc(Cl)c(OC)cc2c1Nc1ccc(F)cc1 | -6.1
Nc1ccc(C(=O)Nc2ccc(N)cc2N)cc1 | -32.8
Fc1ccccc1C1C=C(c2cccc(Br)c2)Nc2nc3ccccc3n21 (stereo not drawn) | -11.1
CCOC(=O)C(CC(=O)O)N1CCCCC1 (stereo not drawn) | 35.5*
CCOc1ccc(S(=O)(=O)N=C2C=C(Nc3ccc(OC)cc3)C(=O)c3ccccc32)cc1 | -3.1
Cc1ccc(Sc2cc(C(=O)NCc3ccccc3)c3ccccc3n2)cc1 | -5.1
Cc1nc(Cl)c2cc(-c3ccccc3)sc2n1 | -5.6
CCOc1ccc(N(CC(=O)Nc2cccc(Cl)c2C)S(=O)(=O)c2ccccc2)cc1 | -4.7
Cc1sc2nc(SCC(=O)N3CCN(CCO)CC3)n(-c3ccccc3)c(=O)c2c1C | -3.5
Fc1ccccc1C1C=C(c2cccnc2)Nc2nc3ccccc3n21 (stereo not drawn) | 47.3*
CC(C)(C)n1cnc2cc(NCc3ccccn3)ccc21 | 31.6*
COc1ccccc1CN1C(=O)C2C3CCC(C3)C2C1=O (stereo not drawn) | -5.1
O=C(NC1CCCC1)C1CCCN(S(=O)(=O)c2ccc(Br)s2)C1 (stereo not drawn) | -0.7
Cc1cc(-c2ccccc2C(=O)O)on1 | -2.5
COc1cc(C2C3=C(CCCC3=O)Nc3nc(SC)[nH]c(=O)c32)cc(OC)c1OC (stereo not drawn) | -6.0
O=C1c2cccc3c(N4CCCC4)ccc(c23)C(=O)N1c1ccccc1 | -24.4
CCC(Sc1nc2ccc(N3CCOCC3)cc2c(=O)n1Cc1ccc2c(c1)OCO2)C(=O)N1CCOCC1 (stereo not drawn) | -8.3
O=c1oc2ccccc2cc1C1=NN(c2ccccc2)C(c2ccccc2)C1 (stereo not drawn) | 53.9*

High-throughput results (PubChem)
